{"source": "PubChem BioAssay AID1159580", "about": "(chemical genetic matrix, 2015)", "assay": "chemical genetic growth profiling, strain panel (AID 1159580);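 note: tested at 20 µM; growth read once vehicle control cultures reached saturation at 30 °C; 1 = growth at the plate median or of vehicle wells; lower values mean less growth of the strain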", "details": "S. cerevisiae deletion strains, growth OD", "note": "Several values for one entry are separate records, joined by “and”; a condition that tells them apart may be missing. Equal values may be shown once. Out of some 5,500 compounds screened, about 2,000 (36%) were called active. Inconclusive results (about 18%) are left out. This is one part of the list. Values without a mark were called inactive. Cut-off read from the data, not from the text of the source: active = normalized growth mostly below about 0.91 (no sharp cut-off); inconclusive = no clear call, values can overlap the other calls; inactive = mostly above about 0.92.", "data": [{"smiles": "ClC1C(Cl)C(Cl)C(Cl)C(Cl)C1Cl", "note": "(stereo unspecified)", "values": [{"measurement": "normalized growth", "setting": "locus YAL013W, strain DEP1, active compounds read low", "result": 0.981}, {"measurement": "normalized growth", "setting": "locus YAL021C, strain ccr4, active compounds read low", "result": 0.997}, {"measurement": "normalized growth", "setting": "locus YAL026C, strain drs2, active compounds read low", "result": 0.988}, {"measurement": "normalized growth", "setting": "locus YAL030W, strain snc1, active compounds read low", "result": 0.98}, {"measurement": "normalized growth", "setting": "locus YBL061C, strain skt5, active compounds read low", "result": 0.965}, {"measurement": "normalized growth", "setting": "locus YBR009C, strain hhf1, active compounds read low", "result": "0.831 (active)"}, {"measurement": "normalized growth", "setting": "locus YBR021W, strain FUR4, active compounds read low", "result": 0.985}, {"measurement": "normalized growth", "setting": "locus YBR023C, strain chs3, active compounds read low", "result": 0.965}, {"measurement": "normalized growth", "setting": "locus YBR171W, strain sec66, active compounds read low", "result": 0.956}, {"measurement": "normalized growth", "setting": "locus YBR229C, strain ROT2, active compounds read low", "result": 0.962}, {"measurement": "normalized growth", "setting": "locus YBR231C, strain swc5, active compounds read low", "result": 0.913}, {"measurement": "normalized growth", "setting": "locus YBR279W, strain paf1, active compounds read low", "result": 0.971}, {"measurement": "normalized growth", "setting": "locus YCL011C, strain gbp2, active compounds read low", "result": 0.931}, {"measurement": "normalized growth", "setting": "locus YCL016C, strain dcc1, active compounds read low", "result": "0.898 (active)"}, {"measurement": "normalized growth", "setting": "locus YCL029C, strain bik1, active compounds read low", "result": "0.906 (active)"}, {"measurement": "normalized growth", "setting": "locus YCL061C, strain MRC1, active compounds read low", "result": "0.894 (active)"}, {"measurement": "normalized growth", "setting": "locus YCL069W, strain vba3, active compounds read low", "result": 0.986}, {"measurement": "normalized growth", "setting": "locus YCR088W, strain abp1, active compounds read low", "result": 0.965}, {"measurement": "normalized growth", "setting": "locus YDL005C, strain med2, active compounds read low", "result": 1.01}, {"measurement": "normalized growth", "setting": "locus YDL035C, strain GPR1, active compounds read low", "result": 0.976}, {"measurement": "normalized growth", "setting": "locus YDL040C, strain nat1, active compounds read low", "result": 0.986}, {"measurement": "normalized growth", "setting": "locus YDL074C, strain BRE1, active compounds read low", "result": 0.939}, {"measurement": "normalized growth", "setting": "locus YDL101C, strain DUN1, active compounds read low", "result": 0.964}, {"measurement": "normalized growth", "setting": "locus YDL134C, strain PPH21, active compounds read low", "result": 0.963}, {"measurement": "normalized growth", "setting": "locus YDL185W, strain tfp1, active compounds read low", "result": 0.926}, {"measurement": "normalized growth", "setting": "locus YDL192W, strain arf1, active compounds read low", "result": 0.942}, {"measurement": "normalized growth", "setting": "locus YDR001C, strain nth1, active compounds read low", "result": 0.964}, {"measurement": "normalized growth", "setting": "locus YDR069C, strain doa4, active compounds read low", "result": 0.989}, {"measurement": "normalized growth", "setting": "locus YDR101C, strain arx1, active compounds read low", "result": 0.956}, {"measurement": "normalized growth", "setting": "locus YDR137W, strain rgp1, active compounds read low", "result": "0.606 (active)"}, {"measurement": "normalized growth", "setting": "locus YDR150W, strain NUM1, active compounds read low", "result": 0.942}, {"measurement": "normalized growth", "setting": "locus YDR159W, strain sac3, active compounds read low", "result": "0.703 (active)"}, {"measurement": "normalized growth", "setting": "locus YDR162C, strain NBP2, active compounds read low", "result": 0.969}, {"measurement": "normalized growth", "setting": "locus YDR195W, strain ref2", "result": 1.07}, {"measurement": "normalized growth", "setting": "locus YDR297W, strain sur2, active compounds read low", "result": 0.97}, {"measurement": "normalized growth", "setting": "locus YDR318W, strain mcm21, active compounds read low", "result": 0.926}, {"measurement": "normalized growth", "setting": "locus YDR334W, strain swr1, active compounds read low", "result": 0.976}, {"measurement": "normalized growth", "setting": "locus YDR335W, strain msn5, active compounds read low", "result": 1}, {"measurement": "normalized growth", "setting": "locus YDR388W, active compounds read low", "result": 0.935}, {"measurement": "normalized growth", "setting": "locus YDR392W, strain spt3, active compounds read low", "result": "0.295 (active)"}, {"measurement": "normalized growth", "setting": "locus YDR502C, strain sam2, active compounds read low", "result": 0.937}, {"measurement": "normalized growth", "setting": "locus YEL003W, strain gim4, active compounds read low", "result": 0.982}, {"measurement": "normalized growth", "setting": "locus YEL037C, strain rad23, active compounds read low", "result": 0.973}, {"measurement": "normalized growth", "setting": "locus YEL061C, strain CIN8 (second series), active compounds read low", "result": 0.99}, {"measurement": "normalized growth", "setting": "locus YEL061C, strain CIN8, active compounds read low", "result": 0.953}, {"measurement": "normalized growth", "setting": "locus YER015W, strain faa2, active compounds read low", "result": 0.982}, {"measurement": "normalized growth", "setting": "locus YER016W, strain bim1, active compounds read low", "result": 0.98}, {"measurement": "normalized growth", "setting": "locus YER110C, active compounds read low", "result": 0.935}, {"measurement": "normalized growth", "setting": "locus YER111C, strain swi4, active compounds read low", "result": 0.933}, {"measurement": "normalized growth", "setting": "locus YER155C, strain BEM2 (second series), active compounds read low", "result": "0.306 (active)"}, {"measurement": "normalized growth", "setting": "locus YER155C, strain BEM2, active compounds read low", "result": 0.959}, {"measurement": "normalized growth", "setting": "locus YER167W, strain BCK2, active compounds read low", "result": "0.84 (active)"}, {"measurement": "normalized growth", "setting": "locus YFR010W, strain ubp6, active compounds read low", "result": 0.983}, {"measurement": "normalized growth", "setting": "locus YGL078C, strain dbp3, active compounds read low", "result": 0.933}, {"measurement": "normalized growth", "setting": "locus YGL086W, strain mad1, active compounds read low", "result": 0.933}, {"measurement": "normalized growth", "setting": "locus YGL167C, strain pmr1, active compounds read low", "result": 0.974}, {"measurement": "normalized growth", "setting": "locus YGL173C, strain kem1, active compounds read low", "result": 0.96}, {"measurement": "normalized growth", "setting": "locus YGL227W, strain vid30, active compounds read low", "result": 0.954}, {"measurement": "normalized growth", "setting": "locus YGL240W, strain doc1, active compounds read low", "result": "0.774 (active)"}, {"measurement": "normalized growth", "setting": "locus YGL248W, strain PDE1, active compounds read low", "result": 0.954}, {"measurement": "normalized growth", "setting": "locus YGL253W, strain hxk2, active compounds read low", "result": 0.976}, {"measurement": "normalized growth", "setting": "locus YGR078C, strain PAC10, active compounds read low", "result": 0.954}, {"measurement": "normalized growth", "setting": "locus YGR135W, strain pre9, active compounds read low", "result": 0.947}, {"measurement": "normalized growth", "setting": "locus YGR229C, strain SMI1, active compounds read low", "result": 0.954}, {"measurement": "normalized growth", "setting": "locus YGR252W, strain gcn5, active compounds read low", "result": 1.12}, {"measurement": "normalized growth", "setting": "locus YHR013C, strain ard1, active compounds read low", "result": 0.866}, {"measurement": "normalized growth", "setting": "locus YHR027C, strain rpn1, active compounds read low", "result": 0.988}, {"measurement": "normalized growth", "setting": "locus YHR030C, strain SLT2, active compounds read low", "result": "0.945 and 0.982"}, {"measurement": "normalized growth", "setting": "locus YHR079C, strain IRE1 (second series), active compounds read low", "result": 0.927}, {"measurement": "normalized growth", "setting": "locus YHR079C, strain IRE1, active compounds read low", "result": 0.985}, {"measurement": "normalized growth", "setting": "locus YHR094C, strain hxt1, active compounds read low", "result": "0.923 (active)"}, {"measurement": "normalized growth", "setting": "locus YHR129C, strain ARP1, active compounds read low", "result": 0.958}, {"measurement": "normalized growth", "setting": "locus YHR142W, strain chs7, active compounds read low", "result": "0.805 (active)"}, {"measurement": "normalized growth", "setting": "locus YHR200W, strain rpn10, active compounds read low", "result": 0.922}, {"measurement": "normalized growth", "setting": "locus YIL066C, strain RNR3, active compounds read low", "result": 0.955}, {"measurement": "normalized growth", "setting": "locus YIL073C, strain SPO22, active compounds read low", "result": 0.906}, {"measurement": "normalized growth", "setting": "locus YIL125W, strain kgd1, active compounds read low", "result": "0.906 (active)"}, {"measurement": "normalized growth", "setting": "locus YIR030C, strain dcg1, active compounds read low", "result": 0.945}, {"measurement": "normalized growth", "setting": "locus YJL092W, strain hpr5, active compounds read low", "result": 0.95}, {"measurement": "normalized growth", "setting": "locus YJL095W, strain BCK1 (second series), active compounds read low", "result": 0.931}, {"measurement": "normalized growth", "setting": "locus YJL095W, strain BCK1, active compounds read low", "result": "0.871 and 0.984"}, {"measurement": "normalized growth", "setting": "locus YJL115W, strain asf1, active compounds read low", "result": 1.01}, {"measurement": "normalized growth", "setting": "locus YJL129C, strain trk1, active compounds read low", "result": "0.783 (active)"}, {"measurement": "normalized growth", "setting": "locus YJL134W, strain LCB3, active compounds read low", "result": 0.955}, {"measurement": "normalized growth", "setting": "locus YJL154C, strain vps35, active compounds read low", "result": 0.982}, {"measurement": "normalized growth", "setting": "locus YJL164C, strain tpk1, active compounds read low", "result": 0.925}, {"measurement": "normalized growth", "setting": "locus YJL166W, strain qcr8, active compounds read low", "result": "0.728 (active)"}, {"measurement": "normalized growth", "setting": "locus YJL168C, strain set2, active compounds read low", "result": 0.943}, {"measurement": "normalized growth", "setting": "locus YJL187C, strain SWE1 (second series), active compounds read low", "result": 0.959}, {"measurement": "normalized growth", "setting": "locus YJR043C, strain POL32, active compounds read low", "result": 0.965}, {"measurement": "normalized growth", "setting": "locus YJR066W, strain TOR1, active compounds read low", "result": 0.939}]}]}
